{"source": "paper PMC5540273", "about": "(PLoS ONE, 2017);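 note: KINOMEscan kinase panel screen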", "data": [{"system": "ZAK", "settings": "concentration: 1 μM, replicates: in singlicate; n = 1", "units": {"%Inh": "%"}, "values": [{"molecule": "O=C(O)C(F)(F)F.O=C(O)C(F)(F)F.O=c1[nH]ccc2nc(N[C@@H]3CCCNC3)nc(Nc3ccc(S(=O)(=O)N4CCOCC4)cc3)c12", "note": "[GSK2177277]", "%Inh": 0}, {"molecule": "COC(=O)Nc1nc2ccc(Oc3ccc(NC(=O)Nc4cc(C(F)(F)F)ccc4F)cc3)cc2n1C.Cl", "note": "[GW692089]", "%Inh": 87}, {"molecule": "Fc1ccc(-c2ncn(C3CCNCC3)c2-c2ccnc(Oc3ccc(-c4ccccc4)cc3)n2)cc1", "note": "[SB-245391]", "%Inh": 17}, {"molecule": "O=C(Nc1n[nH]c2nc(-c3ccc(O)cc3)ccc12)C1CC1", "note": "[SB-710363]", "%Inh": 23}, {"molecule": "c1ccc(-c2n[nH]cc2Nc2ccnc3ccccc23)nc1", "note": "[GW694077]", "%Inh": 0}, {"molecule": "O=C(Nc1cccc(-c2nn3ccccc3c2-c2ccnc(Nc3cccc(F)c3)n2)c1)c1c(F)ccc(F)c1Cl", "note": "[GSK357952]", "%Inh": 85}, {"molecule": "Nc1ncc(-c2ccc3nccc(-c4ccncc4)c3c2)cc1S(=O)(=O)N1CCOCC1", "note": "[GSK1627798]", "%Inh": 0}, {"molecule": "COc1ccc(Nc2nccc(NCCNC(=O)c3cc4ccccc4s3)n2)cc1", "note": "[GSK1379896]", "%Inh": 0}, {"molecule": "CN(c1ccc(NC(=O)Nc2cc(C(F)(F)F)ccc2F)cc1)c1ccnc(Nc2ccc(S(N)(=O)=O)cc2)n1", "note": "[GW809893]", "%Inh": 94.8}, {"molecule": "COc1ccc(CNC(=O)NC2CCN(c3ccnc(Nc4ccc(F)cc4)n3)CC2)cc1", "note": "[GSK1379788]", "%Inh": 0}, {"molecule": "Cc1ccc(S(=O)(=O)Nc2ccc(Nc3nccc(Nc4cccc5[nH]ncc45)n3)cc2)cc1", "note": "[GSK581271]", "%Inh": 13}, {"molecule": "COc1cccc(NC(=O)NC2CCN(c3ccnc(Nc4cc(OC)c(OC)c(OC)c4)n3)C2)c1", "note": "(stereo not shown) [GSK1379763]", "%Inh": 0}, {"molecule": "CC(C)c1nc(-c2cccc(NS(=O)(=O)c3c(F)cccc3F)c2F)c(-c2ccnc(Nc3ccc(N4CCOCC4)nc3)n2)s1", "note": "[GSK2008607]", "%Inh": 99.1}, {"molecule": "CN1CCN(CCCNc2nccc(-c3c(-c4ccc(F)cc4)nn4cc(C(F)(F)F)ccc34)n2)CC1", "note": "[GW621581]", "%Inh": 17}, {"molecule": "CCn1c(-c2nonc2N)nc2c(C#CC(C)(C)O)nc(OC[C@H](N)c3ccccc3)cc21", "note": "[GSK943949]", "%Inh": 0}, {"molecule": "Cl.c1ccc(-c2ccc3c(Nc4ccc5[nH]ncc5c4)ccnc3c2)nc1", "note": "[GW440137]", "%Inh": 71}, {"molecule": "COc1cccc(-c2ccc3c(NC(=O)C4CC4)n[nH]c3n2)c1", "note": "[SB-710903]", "%Inh": 0}, {"molecule": "CCCCc1nn2ncccc2c1-c1ccnc(Nc2ccc(N3CCN(C)CC3)cc2)n1", "note": "[GW684941]", "%Inh": 51}, {"molecule": "CC(C)(C)c1ccc2nccc(Nc3cccc(O)c3)c2c1", "note": "[GW856795]", "%Inh": 0}, {"molecule": "COc1cc(Nc2nccc(-c3c(-c4cccc(NC(=O)c5c(F)cccc5F)c4)nn4ccccc34)n2)cc(OC)c1OC", "note": "[GSK323521]", "%Inh": 0}, {"molecule": "COc1cccc(C(=O)Nc2cccc(Oc3ccc4nc(NC(=O)C5CC5)cn4n3)c2)c1", "%Inh": 62}, {"molecule": "CCc1ccc(-c2ccc3c(c2)-c2c(cnn2C)S(=O)(=O)N3C)cc1", "%Inh": 3}, {"molecule": "Cn1cc(-c2ccc3c(c2)CCN3C(=O)Cc2cccc(F)c2)c2c(N)ncnc21", "note": "[GSK2603358]", "%Inh": 0}, {"molecule": "COc1cc2c(cc1OCCN1CCNCC1)ncc1c3ccc(C#N)cc3[nH]c21", "%Inh": 8}, {"molecule": "COc1cc(Nc2ncc3c(C)nc(-c4cc5ccccc5[nH]4)n3n2)cc(OC)c1OC", "note": "[GW869516]", "%Inh": 0}, {"molecule": "CC(=O)Nc1nc2cnc(Nc3cc(NC(=O)c4cccc(C5(C#N)CC5)c4Cl)ccc3C)nc2s1", "%Inh": 17}, {"molecule": "CCn1c(-c2nonc2N)nc2c(C#CC(C)(C)O)ncc(OCCCCN)c21.O=C(O)C(F)(F)F.O=C(O)C(F)(F)F", "note": "[GSK507274]", "%Inh": 36}, {"molecule": "Oc1cc(Nc2ccnc3cc(I)ccc23)ccc1F", "note": "[GW552771]", "%Inh": 73}, {"molecule": "Nc1n[nH]c2cnc(-c3ccccc3)cc12", "note": "[SB-642124]", "%Inh": 16}, {"molecule": "C[C@@H]1CC[C@@H](C(=O)Nc2ccccc2)CN1c1cc(-c2ccc3c(N)n[nH]c3c2)nc(N)n1", "note": "[GSK2286062]", "%Inh": 0}, {"molecule": "Cc1ccc(C(=O)N2CC[C@@H](O)C2)cc1-n1c(C)cc(OCc2ccc(F)cc2F)c(Br)c1=O", "%Inh": 0}, {"molecule": "Nc1ncc(-c2cccnc2)c2scc(-c3ccc4c(c3)CCN4C(=O)Cc3ccccc3)c12", "note": "[GSK683281]", "%Inh": 9}, {"molecule": "C[C@@H](Oc1cc(-n2cnc3cc(-c4ccnc(NCCS(C)(=O)=O)c4)ccc32)sc1C(N)=O)c1ccccc1Cl", "note": "[GSK907232]", "%Inh": 27}, {"molecule": "Cc1ccc(F)c(C(=O)Nc2cccc(-c3nn4ccccc4c3-c3ccnc(Nc4cccc(F)c4)n3)c2)c1F", "note": "[GSK361061]", "%Inh": 89}, {"molecule": "Cl.NC(=O)c1cccc(Nc2nccc(Nc3ccc(Oc4c(Cl)cccc4Cl)c(Cl)c3)n2)c1", "note": "[GW659009]", "%Inh": 10}, {"molecule": "CN(C)S(=O)(=O)c1cc(-c2ccc3nccc(-c4cccc(S(N)(=O)=O)c4)c3c2)cnc1N", "note": "[GSK1669921]", "%Inh": 0}, {"molecule": "NCCCC(NC(=O)c1cc(Br)c(-c2ccnc3[nH]ccc23)s1)c1ccccc1.O=C(O)C(F)(F)F.O=C(O)C(F)(F)F", "note": "(stereo not shown) [GSK1287544]", "%Inh": 59}]}]}
